In PMC12136788 one finds binding signal data, which are given here for 22 molecules.

First the molecules themselves.
B1: chr5:14398947:14399058:+|CDS|ENSG00000038382|unk|total|mutant (ssRNA)
RNA: GGGAGUUCUACAGUCCGACGAUCCCCAAAAACCUUAAUUCGAAAGGGUCGAGAACGGCAUCUCUUCCUUUUUGAAAUGUCCUCCGUAUUCCGUAAAGAAGUGAAAGAUUCCAGUGGGAGAAGCAAGUACCUUUAUAAAAGCAACAACAGAGGAUUGAGCAUCA
B2: chr1:206903316:206905147:-|three_prime_utr|ENSG00000162894|control|control|control (ssRNA)
RNA: GGGAGUUCUACAGUCCGACGAUCUCUGUGCCCUGAGCAUGGCUCUGCCCCCAGGUCGUCUUGCACACCUUGGCAGCCCCCUGUAGUUGACAGGUAAGCUGUAGGCAUGUAGAGCAAUUGUCCCAAUGCCACUUGCUUCCUUUCCAACAGAGGAUUGAGCAUCA
B3: chr3:31657911:31664018:-|three_prime_utr|ENSG00000144645|control|control|control (ssRNA)
RNA: GGGAGUUCUACAGUCCGACGAUCGGGUUUUUCUUGCUGAGCCCCCAAGACUGGAUAAAUACCAGGCAGGGGAAGGGAUGGACUAGGGCAGCUCGGUUCUGACUCCAGCUUUGGACAAGGCUUCAGGACAGGUUUUCUGCCACACAACAGAGGAUUGAGCAUCA
B4: chr2:190659421:190659522:+|CDS|ENSG00000138386|unk|FALSE|unique (ssRNA)
RNA: GGGAGUUCUACAGUCCGACGAUCAGAGACUGGGUCACAAACCCUGGGCUUUUCAAUCAGCCACUGACUUCCCUUCCUGUCAGUAGCAUACCCAUCUAUAAAUUACCAGAGGGAUCACCAACAUGGCUGGGAAUAUCCUGCAGUCAACAGAGGAUUGAGCAUCA
B5: chr10:16593140:16593241:-|3pUTR|ENSG00000148484|unk|total|mutant (ssRNA)
RNA: GGGAGUUCUACAGUCCGACGAUCUUAUUUUUCUUUUCACUCUCUUUCUAAUGCUUCCCACCUUACCUUUCCGAUUCUUUUGCCCGGUGGGAGAUUGUUAUAAGGUCUUUAAACCAUUUCCAUUUGUUUCUUUAACAUUACCAACAACAGAGGAUUGAGCAUCA
B6: chr5:72207278:72207408:+|3pUTR|ENSG00000131711|msi1_unk|FALSE|overlapping (ssRNA)
RNA: GGGAGUUCUACAGUCCGACGAUCAGAGAACAAUGACCUCAUUUUAUUUUCUAUGUUAGUUAUUUAUUUCAAAAUUAACAUUUUAGUUGAUUUUUGUCUGAUAAGUCUAUGUUUUGCACUGCUAACUAUGAUGAGGGUUUAAAACAACAGAGGAUUGAGCAUCA
B7: chr7:137014887:137014989:+|CDS|ENSG00000181072|unk|FALSE|unique (ssRNA)
RNA: GGGAGUUCUACAGUCCGACGAUCGCUACUUGGCUACUGAUUAGAGAACGCAAAAUGAAUAACUCAACAAACUCCUCUAACAAUAGCCUGGCUCUUACAAGUCCUUAUAAGACAUUUGAAGUGGUGUUUAUUGUCCUGGUGGCUCAACAGAGGAUUGAGCAUCA
B8: chr1:204554719:204554820:+|3pUTR|ENSG00000198625|unk|FALSE|unique (ssRNA)
RNA: GGGAGUUCUACAGUCCGACGAUCAAGUACUUUCUUUUGACAGAAAUUUUCAUUCUGCUUGCCAUUGCUAUAUUCUCCCUUUAUAGGAGCCAUUGGAUUUCUUUCCUUUUGUGGGAAAUGUCCCAUUAGCAUUUUCAGAUCUUUCAACAGAGGAUUGAGCAUCA
B9: chr12:76028832:76028933:-|3pUTR|ENSG00000139289|msi1|FALSE|unique (ssRNA)
RNA: GGGAGUUCUACAGUCCGACGAUCAAAGGAAAAGACUGGAUAAACACAGGAUUUUCAGUAAGAAAACAACCCCAGUCUUGUCUUAGAAGCCACUUGUUGAGGAGUCUGUUGGGGGAAAAAAGAGGAUAUGCUUUUAAAGGUAGACAACAGAGGAUUGAGCAUCA
B10: chr6:105096826:105097152:-|3pUTR|ENSG00000112276|msi1|FALSE|unique (ssRNA)
RNA: GGGAGUUCUACAGUCCGACGAUCACUUGCAACCUAGUUUUAAAAUACAUGAGGAUUUUAUGAAAGCUUUAUACAGACAUUUAUAGGAAACUCAUUCUUUGAUUUUAGGUGCCAUUUAAAUUGAUAACACUUACUUUAUAAAAACAACAGAGGAUUGAGCAUCA
B11: chr8:41263181:41263319:-|3pUTR|ENSG00000104332|msi1|FALSE|unique (ssRNA)
RNA: GGGAGUUCUACAGUCCGACGAUCCUUAAGUGAUUUGCCUGUAAUUUUGGAUGAUUAAAAAAUGUGUAUAUAUAUUAGCUAAUUAGAAAUAUUCUACUUCUCUGUUGUCAAACUGAAAUUCAGAGCAAGUUCCUGAGUGCGUGGCAACAGAGGAUUGAGCAUCA
B12: chrX:120258281:120258382:+|3pUTR|ENSG00000177485|msi1|FALSE|bound_elsewhere (ssRNA)
RNA: GGGAGUUCUACAGUCCGACGAUCUGUACAAUCUUCCCUGUCAUGACUUUAAGUUCUACUUUUCAUUAACCAUGGCCUGAUAUUAGUUCUUAGAGCUUCUUGUGGCAAAAAUAAAAUGAUUUAAUUCUGAUGUUUGAGUGCGUGCAACAGAGGAUUGAGCAUCA
B13: chr10:17237356:17237519:+|3pUTR|ENSG00000026025|msi1_unk|total|mutant (ssRNA)
RNA: GGGAGUUCUACAGUCCGACGAUCAGACCGAUUUGGAACCGGAAUAAGCUCCCGUUCUUAACAACCGACACUCCUACAAGAUUCCGAAAAAAGUUUACAACAUAAUCCCGUUUACAGAAAAAUCUUGUGCCCGAAUACUUUUUACAACAGAGGAUUGAGCAUCA
B14: chr8:41263181:41263319:-|3pUTR|ENSG00000104332|msi1|total|mutant (ssRNA)
RNA: B11 RNA with U75C, A76C, U83C, A84C
B15: chr6:117694021:117694122:+|CDS|ENSG00000153989|msi1|FALSE|unique (ssRNA)
RNA: GGGAGUUCUACAGUCCGACGAUCGCUGUCUCCGGAAGAUGGAAAAGCAGAUAUUGUAAGAGCUGCUCAGGACUUUUGCCAGUUAGUAGCCCAGAAGCAAAAGAGACCCACAGAUUUGGAUGUAGAUACGUUAGCCAGUUUACUCAACAGAGGAUUGAGCAUCA
B16: chr6:117694021:117694122:+|CDS|ENSG00000153989|msi1|total|mutant (ssRNA)
RNA: B15 RNA with U83C, A84C, U86C, A87C, U122C, A123C, U131C, A132C
B17: chr10:17237356:17237519:+|3pUTR|ENSG00000026025|msi1_unk|FALSE|overlapping (ssRNA)
RNA: GGGAGUUCUACAGUCCGACGAUCAGAUAGAUUUGGAAUAGGAAUAAGCUCUAGUUCUUAACAACCGACACUCCUACAAGAUUUAGAAAAAAGUUUACAACAUAAUCUAGUUUACAGAAAAAUCUUGUGCUAGAAUACUUUUUACAACAGAGGAUUGAGCAUCA
B18: chr1:62654060:62654161:-|CDS|ENSG00000116641|unk|FALSE|unique (ssRNA)
RNA: GGGAGUUCUACAGUCCGACGAUCCUUGUUUUCUACCCAUCUCUUAUCCCAACUUUUUACAAAGGUGCCCCUUACCGAAGCAGUAGAUCCAGUGGAUUUGGAAGAUUACCUCAUUACUCAUCCUUUGGCUGUGGAUUCUGGGCCCAACAGAGGAUUGAGCAUCA
B19: chr8:86558718:86558819:+|3pUTR|ENSG00000085719|unk|total|mutant (ssRNA)
RNA: GGGAGUUCUACAGUCCGACGAUCCUGUUGUUGUUUUUGUUUACUUUCAUAUGAUGAAAAUGCUGUGUUUAAGUGUUUGUCAACCGGAAGAAUGGAAAACUGUUGGGAUGAUGUGGUUUGCAGGUUGCUGUGCCUGAUUCACAGCAACAGAGGAUUGAGCAUCA
B20: chr13:20822168:20822271:-|CDS|ENSG00000132953|unk|FALSE|unique (ssRNA)
RNA: GGGAGUUCUACAGUCCGACGAUCUCGAAAAAUCAGAGAAGAUUCAGAUAUGGCACAAGAUUCUCUGCAGUGCCUUGCCCAGUUAGCUUCUCUUCAUGGACCCAUCUUCCCAGAUGAAGGAUCACAAGUUGAUUAUCUAGCACACAACAGAGGAUUGAGCAUCA
B21: chr21:43758806:43758907:+|3pUTR|ENSG00000160209|msi1|FALSE|unique (ssRNA)
RNA: GGGAGUUCUACAGUCCGACGAUCACUUUCUUAAUCCAGUUUUUCAAACUUCUCCCUGUAGACCGUAAGGAUGAAUUCCACAAUAGGAUCCUUUUUAAAAUCGAUUUUAAAUUGUUGCCUAGUCCUGCCAAGGUUAUUAUGUGCCAACAGAGGAUUGAGCAUCA
B22: chr14:21351797:21351898:-|3pUTR|ENSG00000092201|msi1|FALSE|unique (ssRNA)
RNA: GGGAGUUCUACAGUCCGACGAUCGAGGAAGGCUCAAAGGAGUCAACAUUUAUAUCUGGAAGGGACAAGUCAUGCCUUGGGCCUAGAAUACCCUGAUGAGAAAAGAGAAGAGGAAGGGAGGCCAUAUCUACAACACAGCCUCUCCAACAGAGGAUUGAGCAUCA

Positions count from the first letter of the chain named. In all, about 5,800 sequences were measured (“enrichment r”: median about 0.54, highest 2% from about 16 on). The sample holds the highest values, similar sequences and a random draw of the others, so the mix is not that of the screen.

Chain of MSI1 full-length (Q61474 whole entry): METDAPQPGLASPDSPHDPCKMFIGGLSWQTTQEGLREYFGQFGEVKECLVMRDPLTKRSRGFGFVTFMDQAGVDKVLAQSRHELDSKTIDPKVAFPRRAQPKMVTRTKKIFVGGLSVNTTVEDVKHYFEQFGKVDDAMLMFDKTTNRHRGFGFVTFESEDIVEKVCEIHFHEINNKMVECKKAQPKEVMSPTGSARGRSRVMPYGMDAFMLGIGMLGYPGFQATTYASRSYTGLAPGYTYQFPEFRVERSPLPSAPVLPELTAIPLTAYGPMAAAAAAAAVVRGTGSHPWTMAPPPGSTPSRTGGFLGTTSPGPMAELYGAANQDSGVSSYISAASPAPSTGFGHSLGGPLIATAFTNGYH

This assay has as its target MSI1 full-length (mouse, UniProt Q61474 1-362). The assay is described as follows: nsRBNS (natural sequence RNA bind-n-seq); RBNS binding buffer (assumed for nsRBNS): 25 mM Tris pH 7.5, 150 mM KCl, 3 mM MgCl2, 0.01% Triton X-100, 500 ug/ml BSA, 20 U/ml SUPERase-In, 4 C; UNK is unkempt and MSI1 is Musashi-1; names of the RNAs are library labels; protein concentration not given here; high values mean tight binding.
B1 yielded a binding signal of 0.383 enrichment R.

Turning to B2, the binding signal came out at 0.397 enrichment R.

In turn, B3 displayed a binding signal of 0.515 enrichment R.

Molecule B4 returned a binding signal of 0.584 enrichment R.

Consider B5, for which the binding signal is 1.23 enrichment R.

B6 displayed a binding signal of 1.11 enrichment R.

In turn, B7 yielded a binding signal of 0.188 enrichment R.

Take B8: the binding signal came to 0.583 enrichment R.

For B9, the binding signal worked out at 0.854 enrichment R.

The molecule B10 showed a binding signal of 1.13 enrichment R.

B11 yielded a binding signal of 21.3 enrichment R.

B12: the binding signal came out at 0.662 enrichment R.

As to B13, the binding signal is 0.307 enrichment R.

Consider B14, for which the binding signal was found to be 0.429 enrichment R.

The molecule B15 yielded a binding signal of 17.5 enrichment R.

Regarding B16, the binding signal is 0.409 enrichment R.

Consider B17, for which the binding signal amounted to 20.9 enrichment R.

B18: the binding signal came to 0.626 enrichment R.

Take B19: the binding signal was 0.342 enrichment R.

Molecule B20 came in with a binding signal of 0.341 enrichment R.

With B21, the binding signal came to 0.936 enrichment R.

The molecule B22 had a binding signal of 0.748 enrichment R.
